Test [1] deals with Glucocorticoid receptor (Homo sapiens) (UniProt P04150). The test is described as follows: qHTS assay for small molecule antagonists of glucocorticoid receptor signaling (AID 588533; active means well fitted inhibition curve with a large enough effect in the signal ratio, with a control signal flat, not every such curve was filed as active; the % refers to the signal ratio; further: on the % scale 0 is the no-effect control and ±100 the full control effect). The gist of the method:
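Antagonist-mode qHTS: compound titrations added to GRE-bla HeLa cells, then dexamethasone 2 nM final; 18 h, 37 C. CCF4 FRET fluorescence normalized to dexamethasone and DMSO; IC50 from Hill fit.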

Test [2] in a line: qHTS assay for small molecule antagonists of peroxisome proliferator-activated receptor delta signaling (AID 588535; active means well fitted inhibition curve with a large enough effect in the signal ratio, with a control signal flat, not every such curve was filed as active; the % refers to the signal ratio;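 on max response: cells co-treated with a PPAR-delta agonist as stimulator during compound exposure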). As to conditions: HEK293T PPARd-UAS-bla, beta-lactamase FRET ratio, 18 h; 460 nm channel. The gist of the method:
(§1)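 Cells were seeded at 4000 per well in assay medium containing 2% charcoal/dextran FBS and held 5 hrs at 37 C. Compounds were then added for 18 hrs. CCF4 substrate was applied for 2 hrs at room temperature before fluorescence reading.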

Test [3] has as its target Peroxisome proliferator-activated receptor delta (Homo sapiens) (UniProt Q03181). Described as above. The gist of the method: as §1
For test [4], the target named is Vitamin D3 receptor (Homo sapiens) (UniProt P11473). Nature of the test: qHTS assay for small molecule antagonists of vitamin D receptor signaling (AID 588541; calls by dose curve;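 further: receptor activated by calcitriol during compound treatment; series mostly up to about 77 µM; on the % scale 0 is the no-effect control and ±100 the full control effect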). The gist of the method:
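VDR-UAS-bla HEK293T cells in 2% charcoal-stripped FBS were stimulated with 1-alpha,25-dihydroxyvitamin D3 (3 nM final) plus compound for 16 h at 37 C. The beta-lactamase CCF4 readout was normalized to 50 nM agonist and DMSO, and Hill fits gave IC50.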

Test [5] has as its target Retinoic acid receptor RXR-alpha (Homo sapiens) (UniProt P19793). The test is described as follows: qHTS assay for small molecule agonists of retinoid X receptor alpha signaling (AID 588544; calls by dose curve;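 further: 0% = DMSO basal wells and 100% = reference agonist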).
A short description of test [6]: qHTS assay for small molecule antagonists of retinoid X receptor alpha signaling (AID 588546; active means well fitted inhibition curve with a large enough effect in the signal ratio, with a control signal flat, not every such curve was filed as active; the % refers to the signal ratio;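 further: cells stimulated with 9-cis-retinoic acid as agonist; on the % scale 0 is the no-effect control and ±100 the full control effect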). As to conditions: HEK293T RXRa-UAS-bla, beta-lactamase ratio, antagonist mode; measured here: W530 green channel, cytotoxicity proxy. The essentials:
(§2)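 Beta-lactamase reporter inhibition, read as CCF4 fluorescence ratio (ex 405, em 460/530 nm) after 2 h at RT. HEK293T UAS-bla cells, 2500/well, were stimulated with 9-cis-RA at 500 or 100 nM final alongside test compound for 18 h at 37 C.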

The target in test [7] is Retinoic acid receptor RXR-alpha (Homo sapiens) (UniProt P19793). The test is described as above. As to conditions: HEK293T RXRa-UAS-bla, beta-lactamase ratio, antagonist mode. The essentials: as §2
Sequence of Retinoic acid receptor RXR-alpha (Homo sapiens) (P19793 whole entry, looked up): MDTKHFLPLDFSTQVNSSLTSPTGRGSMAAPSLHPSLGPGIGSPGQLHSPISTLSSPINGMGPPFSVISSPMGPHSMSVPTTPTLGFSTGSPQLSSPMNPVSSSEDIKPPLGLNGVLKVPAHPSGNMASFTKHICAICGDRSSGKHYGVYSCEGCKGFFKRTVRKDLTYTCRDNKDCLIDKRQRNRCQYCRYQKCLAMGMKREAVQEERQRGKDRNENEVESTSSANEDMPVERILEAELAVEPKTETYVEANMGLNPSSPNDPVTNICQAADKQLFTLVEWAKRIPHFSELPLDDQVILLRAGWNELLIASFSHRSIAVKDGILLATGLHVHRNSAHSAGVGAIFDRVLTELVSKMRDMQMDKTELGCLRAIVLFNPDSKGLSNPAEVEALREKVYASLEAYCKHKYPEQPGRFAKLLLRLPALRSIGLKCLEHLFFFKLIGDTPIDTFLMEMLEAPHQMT
The nature of test [8]: qHTS assay for small molecule activators of the nuclear factor-kappa B (NF-kB) signaling pathway (AID 651749; active means well fitted activation curve with a large enough effect in the signal ratio; the % refers to the signal ratio; further: series mostly up to about 77 µM; % of control where 0% means no effect). Particulars: NF-kB-bla ME-180 cells, beta-lactamase FRET ratio, 16 h; activation: stronger effect = higher value. The essentials:
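Incubation lasted 16 hr at 37C in 5% CO2 after 23 nL compound addition to ME-180 NF-kB-bla cells. Activation appears as beta-lactamase-mediated FRET loss.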

Test [9] can be described thus: qHTS assay for environmental chemicals that activate the Aryl hydrocarbon Receptor (AhR) signaling pathway (AID 651777). Further: % of control where 0% means no effect; nearly all actives have a fitted effect of over 15% in size. As to conditions: 1A2-DRE human hepatoma cells, luciferase, 24 h; activation: stronger effect = higher value. The essentials: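 Human hepatoma 1A2-DRE cells, stably carrying a dioxin response element and CYP1A2 promoter driving luciferase, were exposed to compounds for 24 hr at 37 C and 5% CO2. Luciferase signal was then read after 30 min One-Glo at room temperature.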

Test [10] deals with Peroxisome proliferator-activated receptor alpha (Homo sapiens) (UniProt Q07869). The test is described as follows: qHTS assay for small molecule agonists of the peroxisome proliferator-activated receptor alpha (PPARalpha) signaling pathway (AID 651778). Further: % of control where 0% means no effect. Particulars: PathHunter PPARalpha complementation, chemiluminescence, 6 h; max response: stronger effect = higher value. The gist of the method:
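Enzyme-fragment complementation assay in which ligand-bound PPARalpha translocates and forms an active enzyme that generates chemiluminescence. Cells were plated overnight, exposed to compound for 6 hr at 37 C, and then given detection reagent for 60 min at room temperature.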

The nature of test [11]: qHTS assay for small molecule agonists of the antioxidant response element (ARE) signaling pathway measured by Nrf2-dependant transcriptional activity (AID 720636; active means well fitted curve in the direction sought with a large enough effect in the repeat runs; an effect the other way counts as inactive or inconclusive; further: % of control where 0% means no effect). The essentials: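 ARE-luc HepG2 cells carrying an Nrf2-responsive luciferase reporter were plated in medium with 1% dialyzed FBS, left 6 hr at 37 C to attach, then exposed to compound for 16 hr. Luciferase luminescence was read after ONE-Glo addition.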

Test [12] in a line: qHTS assay for small molecule agonists of the antioxidant response element (ARE) signaling pathway measured by Nrf2-dependant transcriptional activity - cell viability counter screen (AID 720653; active means well fitted curve in the direction sought with a large enough effect in the repeat runs; an effect the other way counts as inactive or inconclusive; further: on the % scale 0 is the no-effect control and ±100 the full control effect). Particulars: ARE-bla HepG2 viability, CellTiter-Glo ATP luminescence, 16 h; max response: stronger effect = lower value. The essentials: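 ARE-bla HepG2 cells treated with compounds for 16 h at 37C; this counter screen measures viability as intracellular ATP by CellTiter-Glo luminescence after 30 min at room temperature.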

The nature of test [13]: qHTS assay for cell viability of HEK293 cells (AID 743288). Further: on the % scale 0 is the no-effect control and ±100 the full control effect; nearly all actives have a fitted effect of over 50% in size. Particulars: ATP luminescence (CellTiter-Glo), 18 h; max response: stronger effect = lower value. The essentials: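 The Tox21 protocol used parental HEK293 cells treated for 18 h at 37 C with compounds delivered by pintool; ATP-coupled luminescence after 30 min at room temperature gave viability.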
In test [14] the target is Nuclear receptor subfamily 1 group I member 2 (Rattus norvegicus) (UniProt Q9R1A7). The test is described as follows: qHTS assay for small molecule activators of the rat pregnane X receptor (rPXR) signaling pathway (AID 651751; call rule not given here; further: 0% is about no effect). Particulars: rPXR reporter cells, luciferase (One-Glo), 24 h.
Sequence of Nuclear receptor subfamily 1 group I member 2 (Rattus norvegicus) (Q9R1A7 whole entry, looked up): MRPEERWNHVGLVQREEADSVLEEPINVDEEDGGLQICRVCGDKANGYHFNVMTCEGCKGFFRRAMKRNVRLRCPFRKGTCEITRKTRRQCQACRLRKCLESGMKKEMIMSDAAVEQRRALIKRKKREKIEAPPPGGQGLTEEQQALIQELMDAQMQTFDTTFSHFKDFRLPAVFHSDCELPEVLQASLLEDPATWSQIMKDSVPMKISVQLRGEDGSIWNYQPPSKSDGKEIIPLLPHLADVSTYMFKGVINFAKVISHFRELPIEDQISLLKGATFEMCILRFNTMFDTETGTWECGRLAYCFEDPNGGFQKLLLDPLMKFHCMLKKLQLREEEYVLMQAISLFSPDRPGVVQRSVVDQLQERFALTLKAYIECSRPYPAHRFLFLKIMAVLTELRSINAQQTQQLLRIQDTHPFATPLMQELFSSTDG
A short description of test [15]: qHTS assay for small molecule activators of the human pregnane X receptor (PXR) signaling pathway (AID 720659; call rule not given here; further: 0% is about no effect).
Test [16] has as its target Vitamin D3 receptor (Homo sapiens) (UniProt P11473). Nature of the test: qHTS assay for small molecule agonists of vitamin D receptor signaling (AID 588543; calls by dose curve;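 further: 0% = DMSO basal and 100% = reference agonist control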). The gist of the method: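 qHTS in agonist mode: compound titrations stimulate a VDR-driven β-lactamase reporter in HEK293T cells over 16 h at 37 °C. Response normalized to 50 nM 1α,25-dihydroxyvitamin D3 = 100%, DMSO = 0%; Hill fitting gives EC50 and maximal response.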

In test [17] the target is Thyroid hormone receptor beta (Homo sapiens) (UniProt P10828). The test is described as follows: qHTS assay for small molecule agonists of thyroid hormone receptor beta signaling (AID 588545; calls by dose curve). The gist of the method:
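HEK 293 TR-UAS-bla; agonist mode; 18 hrs, 37 C; CCF4, ex 405/em 460 and 530 nm; norm. T3 10 nM = 100%, DMSO = 0%; Hill fit → EC50, efficacy.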

Test [18] is described as follows: qHTS assay for cell viability of the p53RE-bla HCT-116 cell line (AID 743292). Further: nearly all actives have a fitted effect of over 55% in size. Further: potency means the concentration at half of the fitted maximal effect. The gist of the method: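 CellSensor p53RE-bla HCT-116 cells, 4,000/well, preincubated 5 h at 37 C, then exposed to compounds in DMSO for 16 h at 37 C. Viability read as CellTiter-Glo luminescence (intracellular ATP) after 30 min at room temperature.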
A short description of test [19]: qHTS assay for small molecule activators of the p53 signaling pathway (AID 651743; active means well fitted activation curve with a large enough effect in the signal ratio, not every such curve was filed as active; the % refers to the signal ratio; further: potency means the concentration at half of the fitted maximal effect; on activation: series mostly up to about 92 µM; % of control where 0% means no effect). Particulars: HCT-116 p53RE-bla, beta-lactamase FRET ratio, 16 h; activation: stronger effect = higher value. The essentials:
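HCT-116 p53RE-bla, 4,000 cells/well; 5 h settle; cpd/DMSO 16 h, 37 C; LiveBLAzer B/G 2 h RT; fluorescence intensity.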

Where “and” joins values, the source holds several entries; their conditions need not be identical. Equal values may be shown once. Inconclusive results are not listed. Calls of active or inactive are those of the source. Unless noted, the call rests on the fitted dose curve; in most records, active means well fitted curve in the direction sought with a large enough effect; inconclusive means small, poorly fitted or top-dose-only effect, or another doubt; inactive means no such curve, though single readings can be large; an effect the other way counts as inactive or inconclusive.

Sequence of Glucocorticoid receptor (Homo sapiens) (P04150 whole entry, looked up): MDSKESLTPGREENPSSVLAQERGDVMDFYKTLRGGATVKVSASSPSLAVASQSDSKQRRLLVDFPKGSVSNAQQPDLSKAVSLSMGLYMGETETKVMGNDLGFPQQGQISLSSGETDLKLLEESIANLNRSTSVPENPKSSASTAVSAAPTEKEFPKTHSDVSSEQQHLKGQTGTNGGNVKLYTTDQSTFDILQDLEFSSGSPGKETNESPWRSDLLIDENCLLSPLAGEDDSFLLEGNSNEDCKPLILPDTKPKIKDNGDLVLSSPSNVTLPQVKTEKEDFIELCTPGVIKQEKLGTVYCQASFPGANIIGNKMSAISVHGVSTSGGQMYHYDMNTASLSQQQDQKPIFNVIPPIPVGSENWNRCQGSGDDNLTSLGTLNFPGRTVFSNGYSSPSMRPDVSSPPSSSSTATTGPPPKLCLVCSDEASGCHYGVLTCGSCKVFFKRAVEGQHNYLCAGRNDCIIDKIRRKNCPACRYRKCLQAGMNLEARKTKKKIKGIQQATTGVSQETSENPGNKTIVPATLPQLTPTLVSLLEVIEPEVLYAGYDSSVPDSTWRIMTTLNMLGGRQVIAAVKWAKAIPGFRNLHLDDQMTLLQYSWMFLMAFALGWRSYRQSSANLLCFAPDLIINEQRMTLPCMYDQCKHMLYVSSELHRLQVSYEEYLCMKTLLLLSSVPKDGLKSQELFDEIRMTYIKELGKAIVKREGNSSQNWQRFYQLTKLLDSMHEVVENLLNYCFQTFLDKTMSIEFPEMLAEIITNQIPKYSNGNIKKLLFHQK
Sequence of Peroxisome proliferator-activated receptor delta (Homo sapiens) (Q03181 whole entry, looked up): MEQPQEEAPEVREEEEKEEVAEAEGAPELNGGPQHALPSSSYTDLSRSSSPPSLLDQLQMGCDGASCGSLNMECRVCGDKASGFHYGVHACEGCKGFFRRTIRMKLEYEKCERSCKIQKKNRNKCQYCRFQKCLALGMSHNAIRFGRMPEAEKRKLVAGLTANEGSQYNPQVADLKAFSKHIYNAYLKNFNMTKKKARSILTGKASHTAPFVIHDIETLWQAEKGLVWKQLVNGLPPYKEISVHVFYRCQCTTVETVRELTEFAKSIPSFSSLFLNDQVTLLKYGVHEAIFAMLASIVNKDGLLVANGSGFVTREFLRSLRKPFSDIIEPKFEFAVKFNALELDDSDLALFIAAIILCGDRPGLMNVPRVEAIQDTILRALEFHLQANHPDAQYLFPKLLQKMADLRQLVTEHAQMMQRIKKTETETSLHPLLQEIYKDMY
Sequence of Thyroid hormone receptor beta (Homo sapiens) (P10828 whole entry, looked up): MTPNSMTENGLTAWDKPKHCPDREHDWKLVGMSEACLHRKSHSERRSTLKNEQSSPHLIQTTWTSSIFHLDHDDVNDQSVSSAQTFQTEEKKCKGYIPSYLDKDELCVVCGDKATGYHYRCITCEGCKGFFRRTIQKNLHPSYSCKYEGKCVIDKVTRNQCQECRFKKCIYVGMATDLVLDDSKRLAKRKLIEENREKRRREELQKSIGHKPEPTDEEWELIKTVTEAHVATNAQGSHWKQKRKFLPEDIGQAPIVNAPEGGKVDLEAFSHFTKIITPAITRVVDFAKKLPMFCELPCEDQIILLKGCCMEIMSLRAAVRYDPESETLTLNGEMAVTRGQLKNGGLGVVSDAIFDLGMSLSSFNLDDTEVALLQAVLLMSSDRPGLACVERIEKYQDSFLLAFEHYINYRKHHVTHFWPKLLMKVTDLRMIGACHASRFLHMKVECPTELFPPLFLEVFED
Sequence of Peroxisome proliferator-activated receptor alpha (Homo sapiens) (Q07869 whole entry, looked up, the tested form may be a part): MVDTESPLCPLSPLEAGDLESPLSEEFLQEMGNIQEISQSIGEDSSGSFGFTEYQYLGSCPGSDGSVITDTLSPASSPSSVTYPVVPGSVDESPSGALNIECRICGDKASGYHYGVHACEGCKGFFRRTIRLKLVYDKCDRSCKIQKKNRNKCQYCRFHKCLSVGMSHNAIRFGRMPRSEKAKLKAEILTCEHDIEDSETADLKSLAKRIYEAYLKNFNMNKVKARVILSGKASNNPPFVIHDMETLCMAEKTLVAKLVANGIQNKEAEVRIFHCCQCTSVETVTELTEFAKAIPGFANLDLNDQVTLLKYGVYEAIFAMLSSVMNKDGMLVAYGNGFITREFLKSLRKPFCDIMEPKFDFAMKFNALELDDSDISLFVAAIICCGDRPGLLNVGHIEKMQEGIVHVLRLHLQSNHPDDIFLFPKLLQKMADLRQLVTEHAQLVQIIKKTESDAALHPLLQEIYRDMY
Sequence of Vitamin D3 receptor (Homo sapiens) (P11473 whole entry, looked up): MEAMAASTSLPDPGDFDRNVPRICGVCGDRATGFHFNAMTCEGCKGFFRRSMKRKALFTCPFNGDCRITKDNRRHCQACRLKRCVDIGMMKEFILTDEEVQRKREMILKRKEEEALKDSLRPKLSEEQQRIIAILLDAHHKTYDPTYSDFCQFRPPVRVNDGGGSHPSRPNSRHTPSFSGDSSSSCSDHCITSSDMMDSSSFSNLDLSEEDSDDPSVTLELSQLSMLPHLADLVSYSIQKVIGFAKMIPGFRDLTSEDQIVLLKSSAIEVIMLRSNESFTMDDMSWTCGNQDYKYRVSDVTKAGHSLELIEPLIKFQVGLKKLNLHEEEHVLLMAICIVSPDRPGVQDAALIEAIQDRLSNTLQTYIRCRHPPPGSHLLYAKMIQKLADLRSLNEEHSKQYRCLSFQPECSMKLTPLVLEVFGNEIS

As to `C=C(C)C(=O)OCCC[Si](Cl)(Cl)Cl`, the Potency result in test [1], in [3], in test [4], in test [5] and in test [11] was “inactive” each time. In addition, the max response in [2] was 8.96%; in test [6] it was -12.6%; in test [7], 9.64% (inactive); in test [10], 0.0328% (inactive); in [12], -17.2% (inactive); in [13], -10.2% (inactive). Moreover, the max response in test [14] was 1.99% (inactive). The figures for the activation in test [8] and in [9] were -0.259% (inactive) and -0.113% (inactive), respectively. In addition, in test [15], the compound was classed as inactive.
For `S=C(S)NCCNC(=S)S`, the Potency result in [1], in test [17] and in test [18] was “inactive” throughout. For the same compound, the compound was called inactive in test [16]. Besides, the activation in test [9] is 0.998% (inactive). The results for the max response in [12], in [13] and in test [14] were -0.0675% (inactive), -6.97% (inactive) and -0.407% (inactive), respectively.
Take `CS(=O)(=O)c1ccc(Cl)cc1`: the Potency result in test [1], in test [3], in [5], in test [17] and in [18] was “inactive” each time. Besides, the max response was 15.6% in test [2]; -4.7% in test [6]; -0.188% (inactive) in [10]; -17.3% (inactive) in test [13]; 3.76% (inactive) in test [14]. In addition, the outcome in [16] and in [15] was inactive. Moreover, in test [9], the activation was 0.81% (inactive).
As for `O=C1CCC(C2CCCCC2)CC1`, the Potency result in [1], in [4], in [5], in [17], in test [11] and in test [18] was “inactive” throughout. Also, the call in test [16] and in test [15] was inactive. The max response in test [6] is -11.9%; in test [7] it was -6.4% (inactive); in [10], -1.16% (inactive); in [12], -5.5% (inactive); in test [13] it was -5.89% (inactive); in [14], -0.198% (inactive). Further, the activation in test [19] is -4.16% (inactive); in test [8], -1.09% (inactive); in [9], -0.377% (inactive).
`CCCCCCC(C)OC(=O)COc1nc(F)c(Cl)c(N)c1Cl` (stereo not given): the outcome in [16] was inactive. Also, the activation was -6.58% (inactive) in test [19] and 3.49% (inactive) in test [8]. The results for the max response in test [10], in [12] and in test [13] were 25.7% (inactive), 17% (inactive) and -29.6% (inactive), respectively.
In the case of `O=C(Nc1ccccc1)c1cc(Cl)ccc1O`, the Potency entry in [4] and in test [17] was “inactive” each time. Moreover, the outcome in test [16] and in test [15] was inactive. Also, the Potency is 10 µM (active) in test [19] and 35.5 µM (active) in [18]. Also, in test [8], the activation is 4.05% (inactive).
Consider `CCNc1nc(N)nc(Cl)n1`, for which the max response in test [2] was 34.2%; in [6], -17.5% and -16.5%; in [7] it was 7.29% (inactive) and -4.52% (inactive); in test [12], -7.89% (inactive) and -3.73% (inactive); in [13] it was -4.19% (inactive) and 3.18% (inactive); in test [14] it was -3.95% (inactive) and -0.52% (inactive). Moreover, the Potency entry in test [3], in test [5], in test [17], in [11] and in test [18] was “inactive” each time. Moreover, in test [16], the compound was classed as inactive. Further, the activation was -2.48% (inactive) and -1.49% (inactive) in test [19]; -0.704% (inactive) and -0.787% (inactive) in [8].
As to `CCOC(=O)NCCOc1ccc(Oc2ccccc2)cc1`, the max response is -16.1% in test [2], -0.313% (inactive) in test [10] and -19.4% (inactive) in [12]. The Potency result in test [3], in [4], in test [17] and in [18] was “inactive” each time. For the same compound, the activation in test [8] was 2.75% (inactive); in test [9], 5.93% (inactive).
`CC1(C)C(=O)N(Br)C(=O)N1Cl`: the Potency entry in [4], in test [5], in test [17] and in test [11] was “inactive” in each case. The result in [16] was inactive. For the same compound, the max response in test [6] is -9.45%; in test [7], -6.62% (inactive); in test [10], -1.51% (inactive); in test [12], -11.1% (inactive); in [13], -4.13% (inactive); in [14] it was 1.46% (inactive). For the same compound, the activation was 2.83% (inactive) in [19], -2.38% (inactive) in test [8] and 1.28% (inactive) in test [9].
For the compound `Clc1nc(Cl)c(Cl)c(Cl)c1Cl`, the Potency entry in test [1], in test [3], in test [4], in test [5], in test [17] and in test [11] was “inactive” in each case. Further, in [18], the Potency result was “inactive”. For the same compound, the max response in test [2] was 31.1%; in [6] it was -0.304%; in [7], -25.7% (inactive); in [10], -3.38% (inactive); in test [12], -5.53% (inactive); in test [13], -14.3% (inactive). Further, in [14], the max response is -3.08% (inactive). The result in test [16] and in test [15] was inactive. Moreover, the activation in [19] is -0.354% (inactive); in [8], -1.8% (inactive); in [9], -0.0238% (inactive).
For the compound `N#CSCSc1nc2ccccc2s1`, the result in test [16] was inactive. Moreover, the max response in test [10] was -9.14% (inactive). The Potency entry in test [11] was “inactive”.

The record behind these values is PubChem BioAssay (NCATS).
